The whole screen tested about 5,600 compounds, of which about 4,400 (79%) were called active. Cut-off read from the data, not from the text of the source: active = inhibition above about 27%; inactive = the rest. The set was probably picked from earlier hits. A selection follows.
Biological target: Fructose-bisphosphate aldolase (Mycobacterium tuberculosis (strain ATCC 25618 / H37Rv)) (UniProt P9WQA3)
Test: M. tuberculosis aldolase blockers, biochemical, fluorescence, strain H37Rv, confirmation (AID 651616);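 note: 0% = vehicle wells and 100% = reference inhibitor wells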
Details: purified M. tuberculosis FBA, fluorescence read-out, at 1 µM, active compounds read high

Sequence of Fructose-bisphosphate aldolase (Mycobacterium tuberculosis (strain ATCC 25618 / H37Rv)) (P9WQA3 whole entry, looked up): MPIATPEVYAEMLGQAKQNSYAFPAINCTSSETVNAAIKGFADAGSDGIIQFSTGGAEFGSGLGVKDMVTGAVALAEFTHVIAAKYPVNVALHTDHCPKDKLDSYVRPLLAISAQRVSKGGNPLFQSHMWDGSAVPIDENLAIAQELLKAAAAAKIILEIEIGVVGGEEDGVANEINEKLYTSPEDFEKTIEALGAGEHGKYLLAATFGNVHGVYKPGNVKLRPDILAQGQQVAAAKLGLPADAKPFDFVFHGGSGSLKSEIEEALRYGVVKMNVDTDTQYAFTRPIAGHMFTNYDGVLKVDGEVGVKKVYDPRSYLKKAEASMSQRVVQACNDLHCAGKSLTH

Row | SMILES | inhibition
1 | CC1(C)CC(=O)c2cc(OCC(=O)NCC3CCCO3)ccc2O1 (centres undefined) | -1.83% (inactive)
2 | CCCCn1c(-c2cccc(C)c2)nc2cc3[nH]c(=O)c(C(C)C)nc3cc21 | 34.1% (active)
3 | CCc1c(C)c2ccc(OC3CCCCC3=O)cc2oc1=O (centres undefined) | 99.7% (active)
4 | CC(OC(=O)c1ccccc1NCCO)C(=O)Nc1ccnn1C(C)C (centres undefined) | 81.6% (active)
5 | COCCCNC(=O)/C(C#N)=C/c1c(N2CCCCCC2)nc2ccccn2c1=O | 60.9% (active)
6 | CCOc1c2ccc(C(=O)NC3CCCc4ccccc43)cc2nn1CC (centres undefined) | 21.6% (inactive)
7 | Nc1ccccc1C(=O)NC1CCCCNC1=O (centres undefined) | 151% (active)
8 | O=C(Nc1ccc2nccnc2c1)c1ccco1 | 692% [above what the read-out allows, likely interference] (active)
9 | CC(=O)N1CCN(C(=O)c2cc(-c3ccc(Cl)s3)nc3ccccc23)CC1 | 12.6% (inactive)
10 | COCCCn1c(C(=O)NC2CCCCC2)cc2c(=O)n3cccc(C)c3nc21 | 66.3% (active)
11 | CN1c2ccc(C=O)c3c(C=O)ccc(c23)N(C)C1(C)C | 21.7% (inactive)
12 | COc1ccc2c(c1)cc1n2CCN=C1NN | 108% (active)
13 | Cc1cc(=O)oc2c3c(cc(OCC(=O)NCC(O)c4ccccc4)c12)OC(C)(C)CC3 (centres undefined) | 62% (active)
14 | CC(C)(C)OC(=O)NNc1c2ccccc2nc2ccccc12 | -3.52% (inactive)
15 | O=C(Nc1cccc2ccccc12)N1CCC2(CC1)OCCO2 | 124% (active)
16 | Cc1nc(NCCN)c(C#N)c2c1COC(C)(C)C2 | 88.6% (active)
17 | CCc1ccc(-c2cc(C(=O)NCc3ccco3)c3ccccc3n2)s1 | -6.79% (inactive)
18 | COCC(C)OC(=O)c1c(N)n(CCCN2CCOCC2)c2nc3ccccc3nc12 (centres undefined) | -0.37% (inactive)
19 | CCCn1nc2cc(C(=O)NCc3ccccc3)ccc2c1OCC | -3.79% (inactive)
20 | CN(C)CCCn1c(N)c(C#N)c2nc(C#N)c(C#N)nc21 | 85.4% (active)
21 | COc1ccc(-c2nc3cc(C)ccn3c2NC2CCCCC2)cc1SC1CCCCC1 | 53.2% (active)
22 | CC[C@@H](C)[C@H](NC(=O)CCc1c(C)c2cc3c4c(oc3c(C)c2oc1=O)CCCC4)C(=O)O | 88.9% (active)
23 | Fc1ccc(COc2cccc(-c3n[nH]c(=S)o3)c2)cc1 | 169% (active)
24 | COc1cccc(NC(=O)CN(C)CC(=O)Nc2ccc3c(c2)CCC3)c1 | 89% (active)

Row | SMILES | inhibition
25 | Cn1cccc1-c1nc2ccccc2n1C | 13.3% (inactive)
26 | COCCNc1nc(-n2nc(C)cc2C)nc2sc3c(c12)CCCC3 | 109% (active)
27 | COCc1cc(=O)n2[nH]c(C)c(-c3ccccc3)c2n1 | 50.6% (active)
28 | CN(C)S(=O)(=O)c1ccc(N/C=C(\[N+](=O)[O-])S(=O)(=O)c2ccccc2)cc1 | 2.34% (inactive)
29 | CN(C)CCCNC(=O)c1ccc2[nH]c3ccccc3c2c1 | 103% (active)
30 | C[C@H]1CN([C@@H](C)CO)C(=O)c2cc(Br)cnc2O[C@H]1CN(C)S(=O)(=O)c1cccs1 | 8.79% (inactive)
31 | CCNC(=S)Nc1ccc2c(c1)c(=O)n(C)n2Cc1ccc(Cl)cc1 | 3.5% (inactive)
32 | Cc1cccc2c1-c1sc(C(=O)NCCCN3CCc4ccccc4C3)cc1CO2 | 0.47% (inactive)
33 | COc1cccc(NC(=O)CN(C)C(=O)/C=C/c2cc(OC)ccc2OC)c1 | 105% (active)
34 | CC(C)n1c(-c2cccs2)nc2ccccc21 | 87% (active)
35 | CC(=O)Nc1ccc(-c2nc3ccccc3o2)cc1 | 8.14% (inactive)
36 | Cc1cc(=O)n2[nH]c(-c3cccc(Cl)c3)cc2n1 | 107% (active)
37 | Nc1ccccc1-c1nc2ccncc2[nH]1 | 3.13% (inactive)
38 | Cc1cc(C)c2c(n1)sc1c(=O)n(-c3ccccc3)c(=O)[nH]c12 | 75.8% (active)
39 | COc1ccc(NC(=O)CN(C)C(=O)c2cc(-c3ccc(C)o3)nc3ccccc23)cc1 | 79.1% (active)
40 | COC(=O)COc1cc(C)cc2oc(=O)c3c(c12)CCCC3 | 124% (active)
41 | CCOc1ccc(-c2nnc(-c3ccco3)o2)cc1 | 106% (active)
42 | O=C(c1cc(-c2ccco2)nc2ccccc12)N(Cc1nnc(-c2ccc(Cl)cc2)o1)C1CC1 | 120% (active)
43 | CC(Nc1nc(N2CCOCC2)nc2ccccc12)c1ccccc1 (centres undefined) | 56.5% (active)
44 | COc1cc(OC)cc(C(=O)Nc2ccc(-c3nc4ccccc4o3)c(O)c2)c1 | 148% (active)
45 | Cc1ccc(NC(=O)CN(C)C(=O)COC(=O)c2nccnc2N)cc1 | 4.29% (inactive)
46 | O=C1NC(c2cccc(Cl)c2)Nc2ccccc21 (centres undefined) | 102% (active)
47 | CC(=O)c1sc2nc(SCC(=O)N3CCCCC3)[nH]c(=O)c2c1C | 76.2% (active)
48 | CN(C(=O)c1ccccn1)c1nnc(-c2ccccn2)s1 | 618% [above what the read-out allows, likely interference] (active)

Row | SMILES | inhibition
49 | CC[C@@H]1Cc2cc(O)ccc2C2=C1c1ccc(O)cc1C[C@H]2CC | 109% (active)
50 | CC12CCC(C(=O)N3CCN(c4ncccn4)CC3)(c3nc4ccccc4nc31)C2(C)C (centres undefined) | 195% (active)
51 | O=C(O)Cc1sc(-c2ccc(C(=O)O)cc2)nc1-c1ccccc1 | -7.84% (inactive)
52 | COc1cccc2sc3cc(NCC[C@@H]4CCCN4C)ccc3c(=O)c12 | 77.9% (active)
53 | COc1ccc2oc(=O)c(C(=O)NCc3ccccn3)cc2c1 | 10.3% (inactive)
54 | O=C(Nc1nncs1)c1ccccc1NS(=O)(=O)c1cccs1 | 141% (active)
55 | COc1ccc2oc(=O)c(C(=O)N3CCCC3)cc2c1 | 113% (active)
56 | CCCc1cc(=O)oc2c(C)c(OCC(=O)N3CCC(C(=O)O)CC3)ccc12 | -5.02% (inactive)
57 | CCSc1nnc(-c2cc3c(s2)-c2ccccc2CC3)o1 | 76.8% (active)
58 | O=C(CN1C(=O)c2cccc3cccc(c23)C1=O)N1CCCCC1 | 70.8% (active)
59 | c1ccc2c(NC3C4CC5CC(C4)CC3C5)nc(N3CCOCC3)nc2c1 (centres undefined) | 134% (active)
60 | Cn1nc(-c2ccc(Cl)cc2)c2cc(C(=O)NCc3ccco3)sc21 | 47.8% (active)
61 | COc1ccc(NC(=O)N2CCC(Cc3ccccc3)CC2)cc1 | 40.8% (active)
62 | Fc1ccc(N2N=C(c3cccs3)CC2c2ccco2)c(F)c1 (centres undefined) | 1.22% (inactive)
63 | CC1=CC2=NC(=O)CC(C)(C(=O)N(CC(=O)NC(C)(C)C)Cc3ccccc3)N2C=C1 (centres undefined) | 4.13% (inactive)
64 | O=C(O)c1cccnc1Sc1ncnc2sc3c(c12)CCC3 | 59.7% (active)
65 | O=C(NCCN1CCOCC1)c1ccc2c(c1)N(Cc1ccc(Cl)cc1)CCS2 | 56.6% (active)
66 | CC(C)n1ncc2c(C(=O)NCc3ccccc3CN(C)C)cc(C3CC3)nc21 | 144% (active)
67 | CCOC(=O)c1[nH]c2ccc(OC)cc2c1NC(=O)CCN1CCN(Cc2ccccc2)CC1 | 3.58% (inactive)
68 | CCCCC(NS(=O)(=O)c1ccc(C)cc1)C(=O)Oc1ccc2c3c(c(=O)oc2c1)CCC3 (centres undefined) | 81.2% (active)
69 | CN1C(=O)c2ccc(NC(=O)c3c(F)c(F)c(F)c(F)c3F)cc2C1=O | 822% [above what the read-out allows, likely interference] (active)
70 | CCCC/C=C/c1cccc2nncn12 | 68.8% (active)
71 | CCc1c(C)nc2cc(-c3cccs3)[nH]n2c1=O | 26.8% (inactive)
72 | O=C(NCc1cccc(Cl)c1)C1=CC=CN2CCS(=O)(=O)N=C12 | 11.8% (inactive)

Row | SMILES | inhibition
73 | CN(CCc1ccccn1)S(=O)(=O)c1ccc2c3c(cccc13)C(=O)N2 | 130% (active)
74 | Cc1ccc(-c2nc(C#N)c(NCCCn3ccnc3)o2)cc1 | 41.3% (active)
75 | CCc1cc(=O)oc2c(C)c(OCC(=O)N3CC[C@@]4(O)CCCC[C@H]4C3)ccc12 | 130% (active)
76 | Cc1cnc(C(=O)OCC(=O)N2CCc3ccccc32)cn1 | 108% (active)
77 | CCc1c(C)nc2cc(C)[nH]n2c1=O | 45.6% (active)
78 | COCCCNC(=S)NCCNc1nc2cc(C)c(C)cc2cc1C#N | 91.5% (active)
79 | CCC1C(=O)c2ccccc2N(C)C1=O (centres undefined) | 7.44% (inactive)
80 | CCCN(C(=O)CSc1nnc(N)s1)c1c(N)n(Cc2ccccc2)c(=O)[nH]c1=O | 59.2% (active)
81 | Cc1nc2c(-c3ccccc3)c(C)[nH]n2c(=O)c1Cl | 105% (active)
82 | COc1ccc(C2NC(=O)c3ccccc3N2)cc1 (centres undefined) | 146% (active)
83 | CCC(C)N(C(=O)COC(=O)C1C(C(=O)OC)=C(C)NC(C)=C1C(=O)OC)C1CCS(=O)(=O)C1 (centres undefined) | 172% (active)
84 | Cn1cc(-c2ccccc2)cc(C#N)c1=O | 79.6% (active)
85 | CCOc1ccc2nc(NCCNS(=O)(=O)c3ccccc3)c(C#N)cc2c1 | 19.6% (inactive)
86 | CC(C)CN1CCNC(=O)C1CC(=O)N(C)CC1CCOCC1 (centres undefined) | 138% (active)
87 | CC(=O)N1C(=O)/C(=C2\SC(=S)N(NC(=O)c3ccc(O)cc3)C2=O)c2ccccc21 | 10.4% (inactive)
88 | Cc1cc(OCc2cc(C(=O)O)oc2C)c2c3c(c(=O)oc2c1)CCCC3 | 151% (active)
89 | CCOc1ccc2nc(Nc3nc4ccc(NC(C)=O)cc4s3)sc2c1 | 19% (inactive)
90 | O=C(NCCc1ccccc1)c1ccc2c(c1)N(Cc1ccccc1)CCS2 | 42.5% (active)
91 | CCOC(=O)N1CCC(NC(=O)c2cnn3ccccc23)CC1 | 42.5% (active)
92 | Cc1cc(C)c2c(n1)nn1c(-n3ccnc3)cc(C)nc21 | -3.81% (inactive)
93 | COc1ccc(-c2ccc(C(=O)NC(C)C)c3occc23)c(C)c1 | 112% (active)
94 | CCOC(=O)c1c(-c2ccccc2)oc2ccc(OCC(=O)NN)cc12 | 108% (active)
